Assay outcomes (PubChem BioAssay)
Rows were chosen to be rich in hits. Some 2% of all compounds tested hit in one or more screens of this group.
M1 ag parental: counter-screen for M1 agonists: effect in parental CHO-K1 cells; AID 602248; 360,000 tested, 0.48% active; Fluo-8 calcium fluorescence; scaled to maximal ATP response, vehicle zero; activation, % at 3 µM; in the data active = activation above about 15%;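 also: untransfected CHO-K1 host cells lacking M1 receptor as counterscreen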
CHRM4 PAM: potentiates acetylcholine response at human M4 receptor; P08173; CHO-K1 hM4/Gqi5, Fluo-8 calcium fluorescence, ACh EC20; 0% = ACh EC20, 100% = maximal ACh; activation, % at 3 µM; 360,000 tested, 0.4% active; AID 624126;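 active = activation above its plate's cutoff, the mean activation of sample wells plus 3 SD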
Target sequence (P08173 whole entry, looked up): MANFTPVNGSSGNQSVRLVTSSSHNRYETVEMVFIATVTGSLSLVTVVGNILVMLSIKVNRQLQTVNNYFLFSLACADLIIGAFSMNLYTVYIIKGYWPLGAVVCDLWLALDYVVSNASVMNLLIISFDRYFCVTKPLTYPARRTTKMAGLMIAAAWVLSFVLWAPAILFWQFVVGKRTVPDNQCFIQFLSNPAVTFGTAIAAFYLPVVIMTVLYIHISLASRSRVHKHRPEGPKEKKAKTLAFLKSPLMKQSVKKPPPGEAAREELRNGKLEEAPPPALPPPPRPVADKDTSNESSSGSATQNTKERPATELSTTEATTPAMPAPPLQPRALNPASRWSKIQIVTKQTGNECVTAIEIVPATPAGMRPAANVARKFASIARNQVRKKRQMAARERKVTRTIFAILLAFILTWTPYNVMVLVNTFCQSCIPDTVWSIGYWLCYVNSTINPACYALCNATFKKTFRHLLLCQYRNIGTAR
M1 PAM parental: M1 PAM counterscreen hit in parental CHO-K1 cells; ATP EC20, Fluo-8 calcium fluorescence; 0% at ATP EC20, 100% at ATP max; activation, % at 3 µM; 360,000 tested, 0.02% active; AID 602247;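 active = activation above the run cutoff, the mean activation of all test compounds plus 3 SD, cut at about 40% in these data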;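 also: peak over basal fluorescence ratio in a 140 s read after ATP addition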
M4 antag: blocks acetylcholine activation of human M4 receptor; P08173; inhibition, % at 3 µM; 360,000 tested, 0.73% active; AID 624125; CHO-hM4 cells, ACh EC80, Fluo-8 calcium fluorescence;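 active = inhibition above its plate's cutoff, the mean inhibition of sample wells plus 3 SD, cut at about 27% in these data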;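 also: 0% = acetylcholine EC80 with DMSO and 100% = DMSO without agonist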
CHO-K1 Ca antag: M1 antagonist counterscreen hit in parental CHO-K1 cells. ATP-induced calcium, Fluo-8 fluorescence. inhibition, % at 3 µM. 360,000 tested, 0.6% active. AID 602250;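 active = inhibition above a per-plate cutoff, the plate's mean sample inhibition plus 3 SD, cut at about 24% in these data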;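 also: 0% = DMSO plus EC80 ATP and 100% = DMSO alone without ATP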
CHRM4 agonist: CHRM4 agonism in calcium assay. CHO-K1 hM4/Gqi5, Fluo-8 calcium fluorescence; vehicle 0%, full acetylcholine response 100%. activation, % at 3 µM. 360,000 tested, 0.14% active;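 active = activation above the run mean over all test wells plus 3 SD, cut at about 32% in these data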;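 also: peak over basal fluorescence ratio per well then scaled between controls; 0% = DMSO wells and 100% = acetylcholine at EC100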
The depositor's hits bear a star.

SMILES	M1 ag parental	CHRM4 PAM	M1 PAM parental	M4 antag	CHO-K1 Ca antag	CHRM4 agonist
Cc1ccc(S(=O)(=O)CCC(=O)NCCN2C(=O)S/C(=C/c3ccc(F)cc3)C2=O)cc1	6	-7	-12	9	26*	13
COc1ccccc1NC(=S)NCC1CCCO1 (stereo not drawn)	-1	0	-14	1	24*	1
O=C(Nc1ccc(Cl)cc1)c1ccc(-n2cncn2)c([N+](=O)[O-])c1	7	-14	8	29*	0	24
O=C(O)c1cccc(NC(=O)c2cccc(S(=O)(=O)N3CCc4ccccc43)c2)c1	0	-1	-13	8	1	0
CC12CCC(=O)N1C(C(=O)Nc1cccc(S(=O)(=O)N3CCCCCC3)c1)CS2 (stereo not drawn)	1	-3	-8	-2	13	6
C=CCOc1ccc(/C=N/NC(=O)C(C)Sc2ccccn2)cc1OC (stereo not drawn)	2	-2	19	1	-5	4
CC1CN(S(=O)(=O)c2ccc(C(=O)N(C)C3CCCCC3)cc2)CC(C)O1 (stereo not drawn)	2	4	24	-3	-11	2
CCOc1cccc(-c2c(C(=O)N/N=C/c3cccs3)nnn2-c2nonc2N)c1	25*	7	31	-8	-14	8
Cn1c(=O)c2[nH]c(C3CCCC3)nc2n(C)c1=O	0	-20	0	101*	6	1
CN(C)CCCn1c2c(c(SCC(=O)Nc3cccc4ccccc34)nc1=O)CCC2	2	2	11	-2	-8	0
COc1ccc(C(=O)NC(=S)SCC(=O)O)cc1	0	-4	-3	5	-4	0
COc1ccc(-n2nnnc2C(c2ccccc2)N2CCN(C/C=C/c3ccccc3)CC2)cc1 (stereo not drawn)	-1	-16	-2	32*	-16	3
CC(=O)c1c(C)[nH]c(C(=O)NCc2ccccn2)c1C	0	6	14	0	-5	1
COc1ccc(CCNC(=O)c2cc3c(=O)n4ccccc4nc3n(Cc3ccco3)c2=N)cc1OC	3	6	14	-3	28*	6
CCOc1ccc(N(CC(=O)NC2CCCC2)S(=O)(=O)c2ccccc2)cc1	0	-2	11	-10	-13	-1
CCCOc1ccc(Cn2c(=O)oc3ccc(C)cc32)cc1OC	2	-6	23	-13	-9	1
CCOC(=O)N1CCN(C(=O)CSCc2ccc(C)cc2)CC1	0	1	-8	3	26*	-2
COc1c(Cl)ccc(Cl)c1C(=O)NCc1ccco1	0	4	14	-15	-4	0
CC1Cc2ccccc2N1C(=O)CNc1ccccc1N1CCCCC1 (stereo not drawn)	0	2	0	0	-4	1
COC(=O)c1ccc(C2c3[nH]c4ccccc4c3C[C@H]3C(=O)N(C)CC(=O)N23)cc1 (stereo partly drawn)	2	2	-7	7	-16	2
CCn1c(SCC(=O)NCc2ccccc2)nc2c(c1=O)SC(C)C2 (stereo not drawn)	0	-5	-9	2	32*	-1
CCN(CC(=O)Nc1c(F)cccc1F)C(=O)CN1C(=O)NC2(CCCC2)C1=O	4	0	5	9	6	1
CCOC(=O)N1CCC(NC(=O)C2CCCN(Cc3nc(-c4cccc(Cl)c4)oc3C)C2)CC1 (stereo not drawn)	10	-12	0	-2	30*	17
Cc1cc(/C=N/n2cnnc2)c(C)n1-c1ccc(OCc2ccc(Cl)cc2Cl)cc1	8	-12	-4	47*	43*	3
COc1ccc(CCC(=O)NCCS(=O)(=O)N2CCN(c3ccc(OC)cc3)CC2)cc1	15*	-15	4	14	-6	26
SMILES	M1 ag parental	CHRM4 PAM	M1 PAM parental	M4 antag	CHO-K1 Ca antag	CHRM4 agonist
CCc1nnc(NS(=O)(=O)c2ccc(N/C=C\C(=O)c3ccc4ccccc4c3)cc2)s1	0	7	12	-1	0	1
Cc1ccc(CSCC(=O)Nc2ccccc2C(=O)O)cc1	0	15*	18	-4	-4	-1
CCCCCCCCn1ccc(=N)cc1	0	-3	5	-12	2	0
CCc1ccc(Nc2n[n+](-c3ccccc3)c(-c3c(Cl)cccc3Cl)s2)cc1	21*	-19	-3	24	8	43*
N#Cc1ccc(-c2ccc(OCC(=O)Nc3cccnc3)cc2)cc1	18*	-13	-20	7	12	25
CC(CCc1ccccc1)NCc1cccc2ccccc12 (stereo not drawn)	3	-9	1	9	4	5
CCOc1cc2[nH]c(=O)n(Cc3ccccc3)c(=O)c2cc1OCC	0	-4	-8	4	26*	0
CN(C)CCC(=O)C(Cc1ccccc1)c1ccccc1 (stereo not drawn)	3	-15	21	35*	-7	4
CCOC(=O)C1=C(C)Nc2nc3ccccc3n2C1c1ccc(O)cc1 (stereo not drawn)	0	-6	0	-2	-6	1
CCOC(=O)CCc1c(C)n(CC)c2cc(-c3ccccc3OC)nn2c1=O	-1	19*	-5	-9	2	-1
Cc1nn(-c2ccccc2)c(Cl)c1CN(C(=O)CCl)c1ccc(Cl)cc1	0	-33	-4	42*	19	-2
CCCOCC1CC2(CC(C)(c3csc(N)n3)OC2=O)C(=O)O1 (stereo not drawn)	0	9	5	6	13	0
Cn1cnc(S(=O)(=O)Nc2ccc(Cl)c(C(F)(F)F)c2)c1	0	15*	-16	6	2	1
CC(C)C[C@H](N)c1nnc(SCC(=O)Nc2ccc(Br)cc2)o1	2	-3	-10	-9	-2	5
COc1ccc(N2C(=O)CSC23C(=O)N2c4c(cccc43)C(C)=CC2(C)C)cc1 (stereo not drawn)	-1	-8	-8	4	-8	-2
Cc1ccccc1OCC(=O)Nc1ccncc1	8	-5	-3	-3	7	9
CN(C(=O)CSc1nc2[nH]ncc2c(=O)[nH]1)c1ccccc1	0	18*	-13	-8	-3	0
